Most compounds without a hit are left out; they make up all but 2% or so of the library.
Neddylation inh = inhibitors of cullin neddylation, primary screen, biochemical, TR-FRET, uHTS, NAE and Ubc12 | NEDD8-conjugating enzyme Ubc12 (Homo sapiens) + NEDD8-activating enzyme E1 regulatory … | 360,000 tested, 0.58% active | inhibition, % at 25 µM | AID 651699, 2012; in the data active = inhibition above about 36%
Target sequence (P61081 whole entry, looked up): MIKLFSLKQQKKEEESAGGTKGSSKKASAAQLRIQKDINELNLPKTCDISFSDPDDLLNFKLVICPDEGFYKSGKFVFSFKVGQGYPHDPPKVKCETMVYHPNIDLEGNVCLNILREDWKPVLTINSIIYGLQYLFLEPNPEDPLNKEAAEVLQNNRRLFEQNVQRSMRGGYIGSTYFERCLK
Target sequence (Q13564 whole entry, looked up): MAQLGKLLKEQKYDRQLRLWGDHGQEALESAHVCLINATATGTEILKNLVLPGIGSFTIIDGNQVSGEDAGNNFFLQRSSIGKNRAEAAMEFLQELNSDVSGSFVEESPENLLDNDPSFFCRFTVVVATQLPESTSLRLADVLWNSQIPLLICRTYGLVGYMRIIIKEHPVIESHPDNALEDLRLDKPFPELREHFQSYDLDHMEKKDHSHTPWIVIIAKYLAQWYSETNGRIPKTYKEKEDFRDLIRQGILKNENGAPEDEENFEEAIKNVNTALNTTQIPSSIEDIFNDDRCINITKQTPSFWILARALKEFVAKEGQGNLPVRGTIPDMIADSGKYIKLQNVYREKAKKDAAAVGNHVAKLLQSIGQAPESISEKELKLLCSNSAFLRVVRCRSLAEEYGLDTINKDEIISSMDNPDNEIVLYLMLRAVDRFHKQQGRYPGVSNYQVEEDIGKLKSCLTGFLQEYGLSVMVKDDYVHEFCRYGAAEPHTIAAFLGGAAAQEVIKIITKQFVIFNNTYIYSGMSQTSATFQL
GC-A act = GC-A stimulated cGMP production enhancers – HEK293 GC-A cells, cGMP TR-FRET, EC30 ANP, primary screen. Atrial natriuretic peptide receptor 1 (Homo sapiens), P16066. 0% at EC30 ANP, 100% saturating ANP. activation, % at 10 µM. 370,000 tested, 0.14% active; in the data active = activation above about 40%
APOBEC3A inh = APOBEC3A ssDNA deaminase inhibitors, primary screen, selectivity assay for APOBEC3G inhibitor project, biochemical, FAM/TAMRA oligo cleavage fluorescence; DNA dC->dU-editing enzyme APOBEC-3A (Homo sapiens), P31941; recombinant A3A, FAM/TAMRA ssDNA deamination fluorescence; inhibition, % at 20 µM; 330,000 tested, 0.41% active;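 active = at least 40% inhibition at 20 µM here, with at most 30% in a related deaminase screen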;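 also: plate controls were A3A with DMSO for no effect and wells lacking A3A enzyme for full effect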
NPR2 activator = human GC-B receptor activators, primary screen, HEK293 GC-B cells, cGMP TR-FRET, EC30 CNP | 370,000 tested, 0.11% active | activation, % at 10 µM | 0% at EC30 CNP, 100% saturating CNP | Atrial natriuretic peptide receptor 2 (Homo sapiens), P20594 | AID 1920062, 2024;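 active = activation at 10 µM reaching about 35% in either raw or pattern-adjusted values, limit read from the data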
PfG6PD inh = PfG6PD enzyme inhibitors, primary screen, biochemical, fluorescence intensity, uHTS; 350,000 tested, 0.78% active; PfGluPho enzyme, NADPH resazurin-diaphorase fluorescence; glucose-6-phosphate dehydrogenase-6-phosphogluconolactonase (Plasmodium falciparum 3D7); inhibition, % at 20 µM;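 active = inhibition reaching at least a set limit at 20 µM in the primary screen, cut at about 59% in these data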;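 also: 0% = DMSO wells with substrate and 100% = DMSO wells lacking glucose-6-phosphate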
A3G deaminase = APOBEC3G DNA deaminase inhibitors, primary screen, biochemical, fluorescence, single-stranded DNA substrate, uHTS; 330,000 tested, 0.28% active; DNA dC->dU-editing enzyme APOBEC-3G (Homo sapiens), Q9HC16; inhibition, % at 20 µM; recombinant A3G, ssDNA deamination FAM/TAMRA fluorescence; AID 493012, 2011;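 active = inhibition of at least 40% at 20 µM, with no more than 30% in the related APOBEC3A deaminase screen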;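 also: plate controls were DMSO wells with A3G for no effect and wells lacking A3G enzyme for full effect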
PfG6PD confirm = PfG6PD inhibitors, hit retest, confirmation, biochemical, fluorescence intensity, single concentration. shares compounds with PfG6PD inh. recombinant PfGluPho, NADPH-diaphorase-resazurin fluorescence. inhibition, % at 20 µM. 2,400 tested, 34% active. AID 504753, 2011;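 active = inhibition of at least 50% at 20 µM in any single replicate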;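 also: 0% = DMSO with substrate and 100% = DMSO lacking glucose-6-phosphate substrate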
Diaphorase 10uM = diaphorase inhibitors and chemical oxidizers, confirmation, counter-screen for P. falciparum G6PD inhibitor project, biochemical, fluorescence intensity, 10 µM NADPH; shares compounds with PfG6PD inh; diaphorase-coupled resazurin reduction, NADPH 10 uM; 820 tested, 39% active; inhibition, % at 20 µM; AID 504862, 2011;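 active = average inhibition reaching 50% or more with the compound at 20 µM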;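 also: resorufin red fluorescence formed as diaphorase reduces resazurin using NADPH; 0% = DMSO with enzyme and 100% = DMSO without enzyme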
Diaphorase 30uM = diaphorase inhibitors and chemical oxidizers, confirmation, counter-screen for P. falciparum G6PD inhibitor project, biochemical, fluorescence intensity, 30 µM NADPH | AID 504863, 2011 | 820 tested, 29% active | shares compounds with PfG6PD inh | inhibition, % at 20 µM | Diaphorase/resazurin coupled assay, resorufin fluorescence;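 active = inhibition averaging 50% or more, tested at 20 µM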;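 also: 0% = DMSO with enzyme and 100% = DMSO wells lacking diaphorase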
Numbers without * were called inactive; i = inactive; nt = no result shown.

SMILES | Neddylation inh | GC-A act | APOBEC3A inh | NPR2 activator | PfG6PD inh | A3G deaminase | PfG6PD confirm | others
COc1ccc(CCNc2nc(C)c(C(C)=O)s2)cc1OC | -3.6 | nt | -1.4 | nt | 61.0* | 0.1 | 20.0
COc1cccc(OCCSc2nnc3sc4ccccc4n23)c1 | -4.1 | -1.1 | -2.3 | -18.1 | 52.0 | -3.0 | nt
CCCCCOc1ccc(/C=N/NC(=O)CSc2nnc(-c3ccc(OC)cc3)n2-c2ccc(C)cc2)cc1 | nt | -4.5 | nt | 10.3 | nt | nt | nt
CC(=O)NC(Cc1ccc2c(c1)OCO2)C(=O)N1CCCC1 (stereo unspecified) | nt | -0.3 | nt | 4.3 | nt | nt | nt
COc1cc(CNc2ccc(O)cc2)cc(Br)c1OCc1ccccc1F | 9.0 | nt | 2.1 | nt | 60.2* | -0.4 | 16.0
Oc1ccc(N2CCN(c3ccnc4cc(Cl)ccc34)CC2)cc1 | -0.7 | -3.5 | -4.1 | -9.3 | 66.1* | -3.1 | -5.5
C=CCN=C1NC(c2ccccc2)C(C(=O)OC)=C(C)N1C (stereo unspecified) | nt | 2.1 | nt | -8.3 | nt | nt | nt
Cc1ccc(NC(=O)CN2CCCC2)c2c1CC(C)(C)O2 | 8.0 | -0.2 | -3.5 | 1.6 | -0.3 | -8.8 | nt
Cc1c(N)cc2c(c1N)C(C)(C)CC2(C)C | 18.6 | -1.7 | nt | -0.2 | 83.1* | nt | 45.7
Cc1ccc(SCCC(=O)N/N=C/c2cccnc2)cc1 | 0.0 | -0.1 | -3.9 | 1.9 | 74.1* | -8.9 | 67.0* | Diaphorase 10uM=79.9*;Diaphorase 30uM=65.7*
N#C/C(=C/c1ccc(N2CCOCC2)o1)c1ccc(Cl)cc1 | -32.4 | 4.2 | nt | -8.0 | 77.8* | nt | 12.2
COc1ccc2c(c1)CCCN2C(=O)C1CCCN(S(=O)(=O)c2ccc(Br)s2)C1 (stereo unspecified) | nt | -1.2 | nt | -9.3 | nt | nt | nt
CN[C@H]1C[C@H]2c3[nH]c4c(-c5ccc6c(c5)OCO6)cccc4c3CCN2C[C@H]1[C@H](C)O | nt | -8.5 | nt | -18.2 | nt | nt | nt
CCOC(=O)C1=C(C(=O)OCC)C2N(Cc3ccc(C(F)(F)F)cc3)c3ccccc3[C@@]23C[C@@H](C(=O)OC)N(S(=O)(=O)c2ccc(OC)cc2)C3=N1 (stereo partly specified) | nt | 2.2 | nt | 9.5 | nt | nt | nt
O=C(C(=O)N1CCC(CNC(=O)C2COc3ccccc3O2)CC1)c1cccs1 (stereo unspecified) | nt | 1.3 | nt | -5.5 | nt | nt | nt
COc1ccc2nc3cccc(OC)c3nc2c1 | -2.2 | 4.6 | 4.0 | -8.1 | 54.7 | 12.3 | nt
O=S(=O)(Nc1cccc2cccnc12)c1ccccc1 | nt | 14.6 | -3.0 | 7.3 | 96.2* | -5.3 | 52.2* | Diaphorase 10uM=61.3*;Diaphorase 30uM=40.1
CCCCCCCCN1C(=O)[C@@H](CC(=O)NCc2cccs2)C[C@@]2(C(=O)OC)C1=C[C@H](COCc1ccccc1)O[C@@H]2C | nt | -2.4 | nt | 7.4 | nt | nt | nt
CCOC(=O)NC(N(O)c1cccc(Cl)c1)C(Cl)(Cl)Cl (stereo unspecified) | -5.1 | -2.1 | -3.2 | 1.7 | 85.1* | -8.3 | 17.6
CCC1(C)Cc2ccccc2-c2nc(NN)[nH]c(=O)c21 (stereo unspecified) | 24.4 | -1.9 | -0.8 | 2.1 | 35.6 | -0.4 | nt
O=C(O)CSc1ncnc2nc[nH]c12 | -1.1 | -3.0 | -0.8 | 2.2 | -2.6 | -3.6 | nt
Cc1ccc(NC(=S)NNC(=S)Nc2ccc(C)cc2)cc1 | -0.9 | 1.8 | nt | 0.7 | 78.0* | nt | 11.3
OCCOCCN1CCN(C2=Nc3ccccc3Sc3ccccc32)CC1 | -6.9 | -4.4 | -0.2 | -3.1 | -4.4 | -6.5 | nt
O=[N+]([O-])c1ccc(CN2CCOCCOCCN(Cc3ccc([N+](=O)[O-])cc3)CCOCC2)cc1 | -25.8 | nt | -0.1 | nt | 62.2* | -5.3 | -4.3
CCN(CC)CCNC1=NCCn2c1cc1cc(OC)ccc12 | nt | -0.9 | 2.0 | 3.7 | -15.9 | -3.7 | nt
SMILES | Neddylation inh | GC-A act | APOBEC3A inh | NPR2 activator | PfG6PD inh | A3G deaminase | PfG6PD confirm | others
CCOC(=O)c1c(C)n(C)c2cc(Br)c(O)c(O)c12 | -3.7 | -4.8 | -4.6 | -2.2 | 68.5* | 4.5 | 17.6
Cc1ccccc1S(=O)(=O)N1CCCc2nc(C)c(C)cc21 | nt | 1.5 | nt | 3.3 | nt | nt | nt
CCC(=O)/C=C1/Sc2ccccc2N1CC | -11.2 | -2.5 | -7.4 | 1.0 | 53.1 | -10.7 | nt
OC1CCCN(c2c3c(nc4cc(-c5cccc(Cl)c5)nn24)CCC3)C1 (stereo unspecified) | nt | -2.8 | -0.4 | -8.6 | 33.9 | 7.5 | nt
CCSc1nnc(NC(=O)c2ccc(Br)s2)s1 | -26.7 | 2.5 | 5.7 | -4.1 | 101.9* | -0.5 | 64.3* | Diaphorase 10uM=70.3*;Diaphorase 30uM=61.3*
C=CCN=C1NC(c2ccc(C(F)(F)F)cc2)C(C(=O)OC)=C(C)N1C (stereo unspecified) | nt | -11.6 | nt | -10.0 | nt | nt | nt
Cc1sc(NC(=O)COc2ccccc2)c(C#N)c1-c1ccccc1 | -24.9 | 0.8 | 1.2 | 3.3 | -13.5 | -4.8 | nt
COc1ccc2ccccc2c1C1CC(=O)N2CN(Cc3ccco3)CSC2=C1C#N (stereo unspecified) | 1.6 | 0.3 | -2.1 | 5.6 | 68.3* | -1.2 | 42.0
CC1=CC(=O)C(C2CCCCC2)=C/C1=N\OS(=O)(=O)c1ccccc1 | nt | -2.8 | nt | 4.0 | nt | nt | nt
CCOC(=O)CSc1nc2nc(Cl)c(Cl)nc2[nH]1 | nt | 4.6 | nt | 5.0 | 81.0* | nt | 46.9
Cn1c2c(c(=O)n(C)c1=O)C(c1ccccc1F)C(C#N)=C(N)O2 (stereo unspecified) | 3.5 | -3.7 | -4.3 | -4.8 | -27.5 | -8.0 | nt
O=C(CSc1nnc(-c2cccs2)o1)c1cccc([N+](=O)[O-])c1 | nt | 1.5 | nt | 3.4 | nt | nt | nt
Cc1cccc(S(=O)(=O)Nc2ccc(C)c3c2OC(C)(C)C3)c1 | 5.2 | -4.7 | 0.3 | -7.7 | 107.1* | -1.0 | 48.6

Assay outcomes deposited in PubChem by Sanford-Burnham Center for Chemical Genomics.
